In PubChem BioAssay AID720533 (National Center for Advancing Translational Sciences (NCATS), 2013):
In all, about 18,000 compounds went through this assay and about 750 (4.2%) were called active. Roughly 13% stayed inconclusive and do not appear here. This excerpt belongs to a sample that is enriched for actives. A number with no mark means an inactive call. Calls come from the whole dose curve; tested in HEK293 cells.

Experiment: qHTS for Inhibitors of binding or entry into cells for Lassa Virus
Conditions: Lassa virus pseudotyped entry inhibition, cell-based qHTS; series mostly up to 49.2 µM; activity change, negative = inhibition: at the top concentration
% is set by controls: 0 for no effect and ±100 for the full control effect; potency is the fitted concentration of half-maximal effect.

Row | SMILES | activity change, negative = inhibition | Potency
1 | Cc1c2ccc(N(C)c3ccnc(Nc4cccc(S(N)(=O)=O)c4)n3)cc2nn1C | -0.986% | 
2 | O=C(C1CCCCC1)N1C[C@@H](n2cc(C3CC3)nn2)[C@@H](O)C[C@@H]1c1ccccc1 | 14.9% | 
3 | O=c1[nH]c(=O)c2nc3ccccc3nc2[nH]1 | 4.84% | 
4 | Cc1ccc(-c2ccnc(-n3ncc(C(=O)N(C)Cc4cccc5ncccc45)c3C3CC3)n2)o1 | -21.1% | 
5 | O=C(Nc1ccc(C(=O)O)c(O)c1)c1ccccc1 | -5.82% | 
6 | O=C(Nc1cccc(C(F)(F)F)c1)c1cc(Br)cc(Br)c1O |  | 3.98 µM (active)
7 | O=C(/C=C/c1cccc(F)c1)NC1CC1 | 9.73% | 
8 | CC[C@@]12C=C(/C=C/c3ccccc3)[C@](CC)(C1)[C@H](c1ccccc1)CC2=O | 4.3% | 
9 | COc1ccc(CCNc2ncnc3sc(C(=O)N4CCCC4)c(C)c23)cc1OC | -8.35% | 
10 | CCCCCCCC/C=C\CCCCCCCC(=O)OC[C@H](CO)OC(C)=O | inactive | 
11 | C=CCOC(=O)N[C@@H](CC(C)C)C(C(=O)OC)=C(C)NCc1ccccc1 | -29.4% [at 8.59 µM] | 
12 | C=C(C)C1CC=C(CO)CC1 (configuration not stated) | -12% | 
13 | CC(C)[C@@H](CC(=O)N[C@@H]1CCNC[C@H]1C(=O)N[C@H](CC(=O)N[C@@H](CCC(=O)O)CC(=O)O)Cc1ccccc1)NC(=O)C[C@H](CO)NC(=O)[C@@H]1CNCC[C@H]1N | -0.433% | 
14 | CC(=O)Oc1ccccc1C(=O)Nc1ncc([N+](=O)[O-])s1 |  | 7.94 µM (active)
15 | CC1C(=O)N(Cc2cn(Cc3ccco3)nn2)CCS(=O)(=O)N1Cc1ccc(-c2cccc(CO)c2)cc1 (configuration not stated) | -19.8% | 
16 | COc1ccc(CC(N)C(=O)NC2C(O)[C@H](n3cnc4c(N(C)C)ncnc43)O[C@@H]2CO)cc1 (some centres not stated) |  | 3.98 µM (active)
17 | O=c1cc(-c2ccc(O)cc2)oc2c([C@@H]3O[C@H](CO)[C@@H](O)[C@H](O)[C@H]3O)c(O)cc(O)c12 | -0.528% | 
18 | Cc1cccc(CNc2ccnc(-c3cccnc3)n2)c1 | -0.505% | 
19 | CS(=O)(=O)c1ccc(Oc2nccc(-c3c(-c4ccc(F)cc4)ncn3C3CCNCC3)n2)cc1 | -23.2% | 
20 | C=CCN1C(=O)[C@]2(OCCC=C[C@H]2C)c2ccccc21 | -16.5% [at 8.59 µM] | 
21 | O=C1C(c2ccccn2)=[N+]([O-])c2ccccc21 | 1.18% | 
22 | CN1CCCC1CCO[C@@](C)(c1ccccc1)c1ccc(Cl)cc1 (some centres not stated) |  | 12.6 µM (active)
